We go through 92 molecules from PubChem BioAssay AID1259422 (The Scripps Research Institute Molecular Screening Center, 2018).

The whole screen tested about 640,000 compounds, of which about 9,300 (1.5%) were called active. Rule as the data show it: active = inhibition above about 32%; inactive = the rest. The entries come from a sample that favours actives as a whole.

This assay can be described thus: TEAD-YAP interaction inhibition, primary screen, TEAD-YAP interaction inhibitor project, luminescence, HEK-TIYL cells (AID 1259422).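 Also: 0% = median of test compound wells and 100% = reference inhibitor wells.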 The note with it: TEAD-Gal4/YAP UAS-luciferase luminescence, at 9.12 µM, active compounds read high.
In the case of `COc1ccc(CC(=O)N/N=C(\C)c2ccccn2)cc1OC`, the inhibition was 2.58% (inactive).

Take `COc1ccc(-c2c(C)nn3c(NCCO)c4c(nc23)CCCC4)cc1`: the inhibition was 0.55% (inactive).

For the molecule `Cc1nc2sc(-c3ccccc3)cc2c(=O)o1`, the inhibition was 41% (active).

Take `CCOc1ccc(-c2n[nH]c3c2C(c2ccccc2OC)NC3=O)cc1` (configuration not stated): the inhibition is 18.1% (inactive).

As to `Cc1ccc2cccc(NC(=O)c3cc4ccccc4o3)c2n1`, the inhibition was 12.1% (inactive).

`O=C(NCCOc1ccccc1)c1ccc2nc(NCCN3CCOCC3)sc2c1`: the inhibition is -44.4% (inactive).

Consider `COC(=O)c1c(OCCN2CCCC2=O)cc(=O)n2c1CCN(CC(C)C)CC2`, for which the inhibition was -5.77% (inactive).

Consider `COc1ccc(/C=C2N=C(/C=C/c3ccc(Cl)cc3Cl)OC\2=O)cc1OC(C)=O`, for which the inhibition was -1.28% (inactive).

In the case of `Oc1ccc(/C=N/Nc2ccccc2Cl)c(O)c1O`, the inhibition was -1.62% (inactive).

On to `c1ccc(OCCn2ncc3c(N4CCCC4)ncnc32)cc1`, for which the inhibition was 81% (active).

For the molecule `CCOC(=O)C1(CCOc2ccccc2)CCN(Cc2cnn(C(C)C)c2)CC1`, the inhibition was 10.3% (inactive).

As to `CC(=O)N1CCN(c2nc(Nc3ccccc3C(=O)c3ccccc3)nc(OC(C(F)(F)F)C(F)(F)F)n2)CC1`, the inhibition is 10.2% (inactive).

As to `O=C1C(Nc2ccc(O)cc2)=C(n2nnc3ccccc32)C(=O)c2ccccc21`, the inhibition was 27.1% (inactive).

As for `COc1ccc(CNc2c(-c3ccccc3O)nc3cnccn23)cc1`, the inhibition was 67.4% (active).

For `COc1cc(/C=N/N=C2/NC(=O)CS2)ccc1OC(=O)c1ccccc1C`, the inhibition was 3.4% (inactive).

Consider `CCC(=O)N(CCO)Cc1cc2cc(CC)ccc2[nH]c1=O`, for which the inhibition is 10.6% (inactive).

Take `COc1ccc(C)cc1NC(=O)CN1C(=O)C(C)N(c2ccc(C)cc2)C1=O` (configuration not stated): the inhibition is 8.14% (inactive).

Turning to `CCC(=O)C1=C(c2ccc(Cl)cc2)N(C(=O)CC)n2cnnc2S1`, the inhibition was 15.1% (inactive).

Turning to `Oc1ccc(-c2cnc3c(NCc4ccco4)nccn23)cc1`, the inhibition was -72.4% (inactive).

As to `CN1CCN(S(=O)(=O)c2ccc(Sc3ccc(Br)cc3)c(C(=O)O)c2)CC1`, the inhibition was -2.07% (inactive).

`Cc1ccc(-c2c(NCCCc3ccccc3)c(=O)c2=O)cc1`: the inhibition is -2.15% (inactive).

As for `CCOc1ccc(S(=O)(=O)Nc2ccc(Cl)cc2C)cc1`, the inhibition was 53% (active).

Take `N#Cc1ccccc1OCCCCn1cnc2ccccc21`: the inhibition is 35% (active).

Take `Cc1ccc(N(C(=O)c2snc(C(N)=O)c2N)C(C)C(=O)NC(C)(C)C)cc1C` (configuration not stated): the inhibition is -0.01% (inactive).

In the case of `COc1cc(Nc2ccnc(Nc3ccc(N4CCOCC4)cc3)n2)cc(OC)c1OC`, the inhibition is 72.7% (active).

`CC(C)N(C)C1CCN(S(=O)(=O)c2cccc([N+](=O)[O-])c2)CC1`: the inhibition is -1.4% (inactive).

On to `C/C(=C\C(=O)ONC(=O)c1ccccc1)NCc1ccccc1`, for which the inhibition is -18.2% (inactive).

For `CC1=C(C(=O)OCc2ccccc2)C(c2cccc([N+](=O)[O-])c2)C2=C(CC(c3cccs3)CC2=O)N1` (configuration not stated), the inhibition was 58.1% (active).

Consider `N#Cc1ccc(OCC(=O)Nc2ccc3c(c2)C(=O)c2ccccc2C3=O)cc1`, for which the inhibition was -21.1% (inactive).

`O=C(Cc1ccc([N+](=O)[O-])cc1)Nc1ccccc1Cl`: the inhibition is -21.8% (inactive).

Consider `Cc1ccccc1-n1c(-c2ccc(Br)cc2)n[nH]c1=S`, for which the inhibition is -9.56% (inactive).

For the molecule `Cc1ccc(F)cc1NC(=O)Cc1nn(C)c(=O)c2ccccc12`, the inhibition is 29.9% (inactive).

With `Cc1ccc(N2CC(O)=C(c3nc4ccccc4n3C)C2=N)cc1C`, the inhibition was -5.77% (inactive).

Take `O=C1CCCC2=C1C(c1ccc(Cl)cc1)Nc1ccc(C(=O)c3ccccc3)cc1N2` (configuration not stated): the inhibition was 13.4% (inactive).

On to `CCOc1ccccc1NC(=O)c1ccc(F)c(S(=O)(=O)N2CCCC2)c1`, for which the inhibition is -2.89% (inactive).

`O=C(NCCCNc1ccc([N+](=O)[O-])cc1Cl)c1ccc(Cl)cc1`: the inhibition was 3.65% (inactive).

Consider `Cc1cc(OCc2nc(SCC(=O)N(C)C)n[nH]2)ccc1Cl`, for which the inhibition is -1.92% (inactive).

On to `CCNC(=O)C1CCN(c2nc(C)cc(C)n2)CC1`, for which the inhibition was -5.09% (inactive).

`CCOc1cc(/C=C2/N=C(c3ccc(Cl)cc3)OC2=O)ccc1OCc1ccc(Cl)cc1`: the inhibition is -7.55% (inactive).

Regarding `COc1cc(/C=C2/SC(=Nc3ccccc3Cl)NC2=O)cc(OC)c1OC`, the inhibition was -2.07% (inactive).

With `CCNc1nc(NCCCN2CCCC2=O)c2ncn(-c3ccccc3)c2n1`, the inhibition was 4.42% (inactive).

`C=CCN(C)C(=O)c1c(C)nc2ccccn12`: the inhibition is -6.06% (inactive).

As to `CCc1nnc2n1N(C(C)=O)C(c1ccc3c(c1)CCCC3)=C(C(C)=O)S2`, the inhibition is 10.8% (inactive).

Consider `CC1CCCN(C(=O)Cn2c(=O)oc3ccccc32)C1` (configuration not stated), for which the inhibition is 7.96% (inactive).

In the case of `CC(C)(CO)Nc1ncnc(N)c1[N+](=O)[O-]`, the inhibition is 50.6% (active).

On to `O=C(CCc1ccccc1)NCCn1ncc2c(N3CCN(c4ncccn4)CC3)ncnc21`, for which the inhibition is -1.06% (inactive).

For the molecule `Oc1cccc(/C=N/Nc2ccc(Cl)nn2)c1O`, the inhibition is 79.2% (active).

Take `CC1CN(c2nc3c(c(=O)[nH]2)CCN(c2cnccn2)C3)CC(C)O1` (configuration not stated): the inhibition was 9.31% (inactive).

In the case of `CN1C(N)=NC(=O)/C1=C\c1ccc2c(c1)OCO2`, the inhibition is -15% (inactive).

For the molecule `c1ccc(Nc2nc(N3CCOCC3)c3ccccc3n2)cc1`, the inhibition was 33.6% (active).

For `CN(c1ncnc2c1cnn2-c1ccc(Cl)cc1)C1CCCCC1`, the inhibition was 63.9% (active).

Turning to `O=C(NCc1nc(-c2ccccc2)no1)c1ccccc1I`, the inhibition was 7.97% (inactive).

As to `c1ccc(-n2cnc3c(NCCN4CCOCC4)nc(Nc4ccc(-n5ccnc5)cc4)nc32)cc1`, the inhibition was 61.3% (active).

As to `CCc1ccccc1N(CC(=O)Nc1cccc(F)c1)S(C)(=O)=O`, the inhibition is -13.9% (inactive).

As for `Cc1nc2sc(C(c3ccc([N+](=O)[O-])cc3)N3CC(C)CC(C)C3)c(O)n2n1` (configuration not stated), the inhibition was 21.1% (inactive).

For `O=C(NCc1cccc(C(F)(F)F)c1)c1csc(Nc2nccc3ccccc23)n1`, the inhibition was -0.98% (inactive).

On to `Cc1ccsc1/C=N/NS(=O)(=O)c1ccc(Br)cc1`, for which the inhibition is -2.4% (inactive).

Regarding `CC(NC(=O)CSCc1ccccc1Cl)c1ccccc1` (configuration not stated), the inhibition was -4.44% (inactive).

In the case of `O=C(c1ccco1)N1CCN(c2nccn3c(-c4cccc(O)c4)cnc23)CC1`, the inhibition is -3.76% (inactive).

As to `CC(=O)NCCCc1ccc(-c2csc(N)n2)cc1`, the inhibition was 56.7% (active).

As for `CCOc1ccc(NC(=O)C2=C(C)NC(=O)NC2c2ccc(Cl)cc2)cc1` (configuration not stated), the inhibition is 11% (inactive).

For `O=C(Nc1cccc(O)c1)c1cncc(Br)c1`, the inhibition was -19.1% (inactive).

Take `CCOC(=O)C1=CN(Cc2ccc(F)cc2)C=C(C(=O)OCC)C1c1cccc(OCc2ccccc2)c1`: the inhibition is 10.8% (inactive).

On to `COC(=O)CCCC(=O)N1CCOCCOCCN(C(=O)CCCC(=O)OC)CCOCCOCC1`, for which the inhibition is 7.88% (inactive).

`O=C(Cn1cc([N+](=O)[O-])cn1)Nc1ccc(-c2noc(-c3ccccc3F)n2)cc1`: the inhibition was -22% (inactive).

With `CCCOc1ccc2cc(-c3csc(N)n3)c(=O)oc2c1`, the inhibition was 59.4% (active).

As for `COc1ccc(C2CC(C(F)(F)F)n3ncc(C(=O)NCc4cccs4)c3N2)cc1OC` (configuration not stated), the inhibition was -29.4% (inactive).

As to `COC(=O)c1cc(OC)c(OC)cc1NC(=O)c1cc2ccccc2oc1=O`, the inhibition is -9.56% (inactive).

Regarding `COc1ccc(CNc2nc(Nc3ccc(OC)cc3)nc3cc(OC)c(OC)cc23)cc1`, the inhibition is 1.6% (inactive).

With `COc1ccc(-n2cnc3cc(C(=O)NCc4ccccc4OC)ccc32)cc1`, the inhibition is 4% (inactive).

For the molecule `CC(C)(C)NC(=O)CCc1nc(-c2ccc(C(C)(C)C)cc2)no1`, the inhibition was 50.6% (active).

Consider `Cc1ccc(Cc2cnc(NC(=O)CCl)s2)cc1`, for which the inhibition is 24.8% (inactive).

Regarding `C/C(=N\NC(=O)c1ccc(CSc2nc(C)cc(C)n2)cc1)c1ccccc1O`, the inhibition is 10.2% (inactive).

In the case of `O=C(N/N=C/c1cccc2ccccc12)C(=O)N/N=C/c1cccc2ccccc12`, the inhibition was 0.24% (inactive).

Turning to `O=C(NCC1CCCO1)c1ncoc1-c1cccc(Cl)c1` (configuration not stated), the inhibition was -34.8% (inactive).

Regarding `COc1ccccc1-n1nc(C(=O)N2CCN(c3ccccc3)CC2)c2ccccc2c1=O`, the inhibition was 0.45% (inactive).

As to `CCC(CC)=NNC(=O)c1cc(C)nc2ccccc12`, the inhibition is 48.1% (active).

On to `CC12CC3(C)CC(O)(C1)CC(C(=O)c1ccccc1)(C2)C3`, for which the inhibition is -1.77% (inactive).

With `COc1cccc(/C=N/NC(=O)c2cc(O)cc(O)c2)c1O`, the inhibition is 20.7% (inactive).

On to `CCC(=O)Oc1ccc(OC)cc1C1Oc2nc(SC)nnc2-c2ccccc2N1C(=O)CC` (configuration not stated), for which the inhibition was -5.21% (inactive).

In the case of `CCN1C(=O)/C(=C/c2ccc(OCC(=O)O)cc2)SC1=S`, the inhibition was -16.2% (inactive).

In the case of `O=C(Nc1cccc(Br)c1)c1ccccc1[N+](=O)[O-]`, the inhibition was -3.71% (inactive).

Turning to `CC1=C(C(=O)OCc2ccccc2)C(c2ccc3c(c2)OCO3)C2=C(CC(c3cccs3)CC2=O)N1` (configuration not stated), the inhibition is -4.32% (inactive).

`Cc1csc(NC(=O)/C=C/c2ccc(F)cc2)n1`: the inhibition was -40.2% (inactive).

For the molecule `Cc1ccc(Nc2nc3nonc3nc2NNc2ccccc2)cc1Cl`, the inhibition was -9.84% (inactive).

For `O=C(Nc1cccc2ncccc12)c1sc2ccccc2c1Cl`, the inhibition was -3.37% (inactive).

For the molecule `Cc1ccc(NC(=O)/N=C/c2sc(=O)[nH]c2O)cc1`, the inhibition is -3.99% (inactive).

In the case of `Cc1ccnc(NC(c2ccccc2Cl)c2ccc3cccnc3c2O)c1` (configuration not stated), the inhibition was 77.9% (active).

As for `CCOC(=O)c1ccc(CN(Cc2ccc(Br)cc2)S(=O)(=O)c2cc(Cl)cc(Cl)c2)cc1`, the inhibition was 11.6% (inactive).

Consider `Cc1cccc(NC(=O)CC2SC(=Nc3ccccc3)NC2=O)c1` (configuration not stated), for which the inhibition was 3.61% (inactive).

On to `Cc1ccccc1-n1c(SCC(=O)c2c[nH]c3ccccc23)nnc1-c1cccnc1`, for which the inhibition is 48.9% (active).

For the molecule `O=C(CN1C(=O)c2ccccc2C1=O)Nc1ccc(O)cc1`, the inhibition is -11.7% (inactive).

As a reminder, the inhibition is the relative decrease from the control value, in per cent.
